This is a sample that favours compounds with a hit; in the whole collection about 0.39% have one here.
p53 reactivator: mutant p53 re-activation in reporter cells | AID 504706 | Potency, µM (titrated, usually from 92.2 µM), for inactives: at the top dose activity change, positive = activation, usual class: activators | H1299 p53-A138V BP100-luciferase reporter, luminescence, 24 h | 0.063% of 320,000 active; note: % of control where 0% means no effect; nearly all actives have a fitted effect of over 45% in size
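p53-null H1299 cells stably carrying temperature-sensitive p53-A138V and a BP100-luciferase reporter were pinned with compounds (4-point, 1:5 series) and held 24 hrs at 37 deg C. Luminescence was read 10 min after detection reagent.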
USP2a inh: inhibitors of human ubiquitin-specific protease USP2a | Potency, µM (titrated, usually from 38.3 µM), without a hit: at the top dose activity change, negative = inhibition, actives largely listed as inhibitors | USP2 core, Ub-CHOP2 coupled fluorogenic reporter, 485/531 | 0.01% of 330,000 active;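 note: plate controls were DMSO wells for no effect and full inhibition by NEM control for full effect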
Target sequence (O75604 whole entry, looked up): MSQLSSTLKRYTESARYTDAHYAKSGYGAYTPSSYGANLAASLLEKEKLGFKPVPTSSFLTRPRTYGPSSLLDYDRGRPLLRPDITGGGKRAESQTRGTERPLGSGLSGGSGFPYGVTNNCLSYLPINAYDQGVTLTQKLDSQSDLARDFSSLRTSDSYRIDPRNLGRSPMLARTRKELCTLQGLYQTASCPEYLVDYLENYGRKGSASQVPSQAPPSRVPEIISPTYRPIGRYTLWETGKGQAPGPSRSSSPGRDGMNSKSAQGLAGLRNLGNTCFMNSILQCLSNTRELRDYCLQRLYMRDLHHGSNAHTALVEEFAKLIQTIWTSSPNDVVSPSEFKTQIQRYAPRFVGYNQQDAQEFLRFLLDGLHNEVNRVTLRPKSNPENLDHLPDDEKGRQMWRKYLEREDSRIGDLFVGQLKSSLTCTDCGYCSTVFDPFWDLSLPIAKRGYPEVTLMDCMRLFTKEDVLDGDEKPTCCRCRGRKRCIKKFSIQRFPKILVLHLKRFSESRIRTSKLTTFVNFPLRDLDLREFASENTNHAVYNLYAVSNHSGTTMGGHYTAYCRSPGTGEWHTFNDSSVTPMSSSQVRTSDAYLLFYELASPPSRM
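USP2 core (10nM final) preincubated 30min RT with compound in 20mM Tris-HCl pH 8.0, 2mM CaCl2, 2mM beta-mercaptoethanol, 0.05% CHAPS; 25nM Ub-CHOP2 plus 25nM reporter substrate added, fluorescence (Ex485/Em531) read after 60min.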
Tb PFK inh-1: blocks T. brucei phosphofructokinase; 0.17% of 330,000 active; AID 485367; Potency, µM (highest dose often 57.5 µM), for inactives: at the highest dose activity, negative = inhibition, actives largely listed as inhibitors; O15648; T. brucei PFK, ADP-Glo luminescence;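 note: 0% = uninhibited 1x PFK enzyme wells and -100% = no-enzyme wells; nearly all actives have a fitted effect of over 60% in size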
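PFK 1.25 nM, F6P 0.5 mM, ATP 0.1 mM, 0.1 M TEA pH 8.0, 5 mM MgCl2, 0.01% Tween20, 0.1% BSA; 45 min RT. ADP-Glo readout. qHTS titration up to 57 uM; curves fitted, compounds curve-classed.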
GLS inhibitor: blocks human kidney-isoform glutaminase activity; Potency, µM (highest dose often 45.5 µM), for the others: top-dose activity change, negative = inhibition, usual class: inhibitors; 0.21% of 410,000 active; O94925; GLS enzymatic activity, qHTS titration; note: % is set by controls: 0 for no effect and ±100 for the full control effect
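Assay buffer: 45 mM KH2PO4 pH 8.2, 0.02% Tween-20. hKGA acts on L-glutamine (1 mM solution added); product glutamate is reported by an oxidase/peroxidase Amplex Red coupling, with fluorescence taken at baseline and 30 min.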
TbPFK ATP: Tb phosphofructokinase inhibition, orthogonal luminescence. shares compounds with Tb PFK inh-1. Potency, µM (titrated, usually from 57.5 µM), for inactives: at the highest dose inhibition. 47% of 1,100 active. AID 504636. Tb PFK enzyme, ATP depletion, Kinase-Glo Plus luminescence; calls by dose curve; note: nearly all actives have a fitted effect of over 60% in size
Tb PFK inh-2: T. brucei PFK enzyme inhibition, hit validation. purified T. brucei PFK, ADP-Glo luminescence, 45 min. 41% of 1,100 active. AID 504637. shares compounds with Tb PFK inh-1. Potency, µM (titrated, usually from 57.5 µM), without a hit: top-dose activity change, negative = inhibition, actives largely listed as inhibitors;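 note: plate controls were full PFK enzyme control for no effect and no enzyme control for full effect; nearly all actives have a fitted effect of over 60% in size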
* marks the source's active call; other numbers are inactive results; ? = inconclusive; . = no result given; [ ] = dose if it differs, or a comment. Unless noted, calls come from the whole dose curve; as a rule, active = well fitted curve in the direction sought with a large enough effect; inconclusive = small, poorly fitted or top-dose-only effect, or another doubt; inactive = no such curve, though single readings can be large; an effect the other way counts as inactive or inconclusive. Potency is the fitted concentration of half-maximal effect.

SMILES	p53 reactivator	USP2a inh	Tb PFK inh-1	GLS inhibitor	TbPFK ATP	Tb PFK inh-2
COc1cccc(C(=O)CCN[C@@H](C)[C@H](O)c2ccccc2)c1	.	.	.	-1%	.	.
COP(=S)(OC)Oc1ccc(S(N)(=O)=O)cc1	.	.	.	2%	.	.
O=C(COc1ccc(F)cc1Cl)Nc1ccc(S(=O)(=O)Nc2nccs2)cc1	-2%	3%	1.2µM*	15%	0.95µM*	1.1µM*
O=c1c2ccccc2nc(/C=C\c2ccccc2F)n1-c1ccc(O)cc1	.	.	.	7%	.	.
C[C@H]1C[C@H](C)C(=O)[C@@H]([C@H](O)CC2CC(=O)NC(=O)C2)C1	.	.	.	-1%	.	.
COc1cc(-c2cc(=O)c3c(O)c(OC)c(OC)c(O)c3o2)ccc1O	-3%	0%	?	2.8µM*	6µM*	9.5µM*
C/C(=N\NC(=O)Cc1ccc(Cl)c(Cl)c1)c1cccnc1	0%	0%	19µM*	10%	12µM*	?
OCCCBr	.	.	.	1%[99.4 µM]	.	.
O=C(Cc1ccc(Cl)c(Cl)c1)Nc1ccc(S(=O)(=O)Nc2ncccn2)cc1	-2%	0%	2.4µM*	-3%	0.85µM*	1.9µM*
Cc1ccc(C(=O)NCC(=O)OCC(=O)Nc2ccc3[nH]c(=O)[nH]c3c2)cc1	-2%	2%	?	1%	?	?
NCCNc1ccc([N+](=O)[O-])cc1	-3%	4%	?	2%	?	?
CC(C)c1ccc(N2C(=O)NC(=O)/C(=C/C=C/c3ccco3)C2=O)cc1	-16%	3%	-20%	4%	.	.
O=C(NNC(=O)c1ccccc1O)c1cc2ccccc2o1	17%	0%	?	50%	-29%	?
Cc1cc(NS(=O)(=O)c2ccc(NC(=O)Cc3ccc([N+](=O)[O-])cc3)cc2)no1	2%	0%	2.4µM*	13%	0.85µM*	1.5µM*
O=Cc1cccc(OC(=O)/C=C/c2ccco2)c1	.	-25%	24µM*	10µM*	6.7µM*	12µM*
O=C(CCl)c1ccc(Oc2ccc(C(=O)CCl)cc2)cc1	.	.	.	33%	.	.
Cc1cc(C)n2nc3nc(N4CCCCC4)nc(-c4ccco4)c3c2n1	2%	-1%	?	?	9%	-2%
Cn1cc(C(=O)OCC(=O)NC2CCCCC2)c2ccccc21	-9%	1%	12%	-8%	.	.
CS(=O)(=O)N1CC(C(=O)NC2CC2)Oc2ccc(Cl)cc21 (stereo not given)	-6%	2%	21µM*	-5%	13µM*	24µM*
Nc1c(Br)cc(Br)cc1CNC1CCC(O)CC1 (stereo not given)	-2%	-2%	-17%	45%	.	.
Cc1ccccc1-n1c(/C=C/c2ccc(O)cc2)nc2ccccc2c1=O	.	.	.	0%	.	.
Cc1ccc(N2C(=O)NC(=O)/C(=C/C=C/c3ccco3)C2=O)cc1	-48%	0%	?	24%	.	.
C[C@]12CCC3C(CC[C@H]4C[C@H](O)CC[C@]34C)C1C[C@@H](CCCCl)[C@@H]2O (stereo not given in full)	-2%	-6%	0%	.	.	.
CC(C)C1C(C#N)=C(N)Oc2c1c(=O)oc1ccccc21 (stereo not given)	.	.	.	-4%	.	.
CN(Cc1cccc(-c2ccncc2)c1)C(=O)Oc1ccc([N+](=O)[O-])cc1	.	.	.	8%	.	.
SMILES	p53 reactivator	USP2a inh	Tb PFK inh-1	GLS inhibitor	TbPFK ATP	Tb PFK inh-2
CN1CCc2cc(O)c(O)cc2C(c2ccccc2)C1 (stereo not given)	5%	0%	?	19%	?	?
O=C1OC(Nc2ccc(F)c([N+](=O)[O-])c2)c2ccccc21 (stereo not given)	-1%	2%	15µM*	-6%	21µM*	?
Cc1ccc(N/C=C(\C2OC(=O)c3ccccc32)[N+](=O)[O-])c(C)c1 (stereo not given)	-9%	0%	?	9%	1%	0%
Cc1ccnc(NS(=O)(=O)c2ccc(NC(=O)Cc3ccc(Br)cc3)cc2)n1	-3%	1%	?	6%	21µM*	?
CCN(CC)c1ccc(/C=C2\C(=O)N(c3nnc(C)c(=O)[nH]3)N=C2C)cc1	-8%	2%	?	-30%	?	13µM*
CC(=O)Nc1cccc([As](=O)(c2cccc(NC(C)=O)c2)c2cccc(NC(C)=O)c2)c1	0%	4%	-1%	-1%	.	.
CC(=O)c1c(C)nc(-c2ccc(Cl)cc2)nc1N=CN(C)C	?	-2%	2.7µM*	-8%	9.5µM*	12µM*
CC(C)N(CCc1ccncc1)C(=O)Nc1ccc(Cl)c(Cl)c1	-10%	4%	?	-1%	9%	-7%
O=C(O)c1ccccc1-c1ccc(/C=c2\sc3nc4cc(Br)cnc4n3c2=O)o1	-6%	-3%	?	13µM*	6µM*	12µM*
O=C1CC2OCC=C3CN4CC[C@]56c7ccccc7N1C5C2[C@H]3C[C@H]46 (stereo not given in full)	.	.	.	-5%	.	.
C=C(C)[C@@]12OC3(c4ccccc4)O[C@@H]1C1[C@@H]4O[C@]4(CO)[C@@H](O)[C@]4(O)C(=O)C(C)=C[C@H]4[C@@]1(O3)[C@H](C)[C@H]2OC(=O)/C=C/C=C/c1ccccc1 (stereo not given in full)	.	.	.	-2%	.	.
C[C@]12CC[C@@H]3c4ccc(OC(=O)N(CCCl)CCCl)cc4CC[C@H]3[C@@H]1CC[C@@H]2OP(=O)(O)O	.	.	.	3%	.	.
CC(C)(C)CC(=O)Nc1cc(S(=O)(=O)N2CCOCC2)ccc1N1CCCC1	-3%	-8%	?	0%	-32%	?
Cc1cc(NC(=O)c2cccn(Cc3ccccc3)c2=O)no1	.	.	.	-3%	.	.
O=C(COC(=O)Cc1ccc(F)cc1)Nc1ccc2[nH]c(=O)[nH]c2c1	-3%	0%	?	7%	?	?
COc1cc(O)c2c(=O)c3c(O)ccc(O)c3oc2c1	3%	-1%	?	14%	?	?
COCC(C)N(C(=O)CCl)c1c(C)csc1C (stereo not given)	.	.	.	3%	.	.
O=C(CS(=O)C(c1ccccc1)c1ccccc1)NO (stereo not given)	.	.	.	28%	.	.
CCN(CC)CCc1c[nH]c2ccccc12	.	.	.	60%[147 µM]	.	.
Cc1c(Cl)sn(-c2ccc(Cl)cc2)c1=O	-7%	2%	6.7µM*	?	3µM*	5.4µM*
O=C1OC(/C(=C\Nc2cc(Cl)ccc2O)[N+](=O)[O-])c2ccccc21 (stereo not given)	-11%	2%	?	?	3%	-13%
O=S(=O)(Nc1ccccc1F)c1cccc(NC(=S)NCCN2CCOCC2)c1	-8%	-1%	7.6µM*	24%	2.4µM*	3.8µM*
O=C1CC(c2ccc(C(F)(F)F)cc2)c2c(c3ccccc3oc2=O)O1 (stereo not given)	.	.	.	23%	.	.
Cc1ccc(C(C)(C)C)c(OCC(=O)Nc2ccc(Cl)cc2C(=O)c2ccccc2)c1	.	.	.	-10%	.	.
O=C(Cc1ccc(Cl)c(Cl)c1)Nc1cccnc1	5%	0%	15µM*	0%	3.8µM*	12µM*
Cn1cccc1/C=C1\SC(=S)N(CC(=O)O)C1=O	8%	11%	?	23%	.	.
COc1cc(-c2nnc(SCc3cc(=O)oc4cc(O)c(O)cc34)o2)cc(OC)c1OC	?	-4%	?	-24%	1.7µM*	1.5µM*
O=C1c2cccc(N3CCNCC3)c2C2CCCCN12 (stereo not given)	.	.	.	-2%	.	.
O=C(O)CCCNc1ccc(S(=O)(=O)Nc2ccccc2C(=O)O)cc1C(=O)O	-15%	2%	?	21%	-26%	?

Screens as filed in PubChem.
